# Hit rate of the full screen: of about 94,000 compounds, about 20 (0.02%) were called active. Roughly 1% stayed inconclusive and do not appear here. Calls follow the shape of the dose curve; as a rule, active = well fitted activation curve with a large enough effect; inconclusive = small, poorly fitted or top-dose-only effect; inactive = flat fitted curve, though single readings scatter. A selection follows.
# Assay: qHTS of alpha-syn Inhibitors: NCGC Sytravon Library Screen
# Details: S. cerevisiae alpha-synuclein toxicity rescue, BacTiter-Glo growth, 24 h; series mostly up to 46.1 µM
# Source text: The goal of this project is to identify new chemical probes capable of reversing the toxicity associated with the Parkinson disease-related protein, alpha-synuclein. Compounds will be selected on their ability to restore growth in yeast cells expressing toxic levels of alpha-synuclein. These compounds will provide a complementary approach to deciphering the tangled mechanisms of toxicity and protection that we have uncovered through genome-wide genetic screens and are beginning to uncover in a large-scale proteomics analysis with mass spectroscopy. To this end, a miniaturized assay was developed to be screened against the Molecular Libraries Small Molecule Repository (MLSMR) to discover alpha-synuclein inhibitors. […] The phenotype of interest will be that of an Activator and this screen is run against the NCGC Sytravon Library collection. NIH Chemical Genomics Center [NCGC] NIH Molecular Libraries Probe Centers Network [MLPCN] MLPCN Grant: NS060957 Assay Submitter (PI): Susan Lindquist, Whitehead Institute/MIT
# Dispense 2.5 microL yeast galactose medium per 1536-well plate, pin compound, dispense 2.5 microL alpha-synuclein expressing yeast in galactose medium at OD600=0.02 (pregrown in raffinose medium to mid-log phase) per well, incubate for 24 hr at 30 deg C, and cell growth will be measured using 5 microL of Bactiter/Glo reagent to entire plate and read using Luminescence Protocol in ViewLux.
row,Compound,outcome
1,CCN(CC(=O)NCCc1ccccc1)S(=O)(=O)c1ccccc1,inactive
2,CCc1ccccc1OCC(=O)Nc1ccc2c(c1)OCCO2,inactive
3,CCN(CC)CCn1c2c(c(SCC(=O)Nc3ccc(C(C)C)cc3)nc1=O)CCC2,inactive
4,CCC(=O)c1ccc(OCC(=O)N(CC)CC2COc3ccccc3O2)cc1 (stereo unspecified),inactive
5,CC(=O)Nc1ccc2nc(NC(=O)CS(=O)(=O)c3ccc(F)cc3)sc2c1,inactive
6,COc1ccc(NC(=O)CCC(=O)Nc2cc(OC)c(NC(=O)c3ccco3)cc2OC)c(OC)c1,inactive
7,COc1cc(NC(=O)CN(C)S(=O)(=O)c2ccc3nc(C)sc3c2)cc(OC)c1,inactive
8,CCCCn1c(SCC(=O)N2CCOCC2)nc2c1c(=O)n(C)c(=O)n2C,inactive
9,CSc1nnc(C2CCCN(CC(=O)Nc3ccccc3N3CCOCC3)C2)n1C(C)C (stereo unspecified),inactive
10,Cc1cc2cc3n(c2nn1)N=C(Cl)CC3,inactive
11,CCOc1ccc(-c2n[nH]c(C)c2-c2ccccn2)c(O)c1,inactive
12,O=C(Nc1cc(F)ccc1F)c1ccc2c(=O)n3c(nc2c1)CCC3,inactive
13,COc1ccc(NC(=O)CC2C(=O)NC3CCCCC3N2C(=O)c2ccc(F)cc2)cc1 (stereo unspecified),inactive
14,O=C(Nc1ccc(F)c([N+](=O)[O-])c1)C1CCCO1 (stereo unspecified),inactive
15,CCOC(=O)c1[nH]cnc1C(=O)Nc1ccccc1C,inactive
16,O=C(c1ccccc1)N1CCN(C(=O)c2cc3nc(-c4ccccc4)cc(C(F)(F)F)n3n2)CC1,inactive
17,O=S(=O)(Nc1ccccc1Br)c1cccs1,inactive
18,O=C(Nc1ccccc1C(=O)N1CCCCC1)c1ccco1,inactive
19,COc1cccc(N2CC(NS(=O)(=O)c3cccs3)CC2=O)c1 (stereo unspecified),inactive
20,Cc1cn([C@H]2C[C@H](O)[C@@H](CNC(=O)[C@H](N)Cc3cccnc3)O2)c(=O)[nH]c1=O,inactive
21,COC(=O)c1cc(OCC(=O)NC2CCCc3ccccc32)cc(C(=O)OC)c1 (stereo unspecified),inactive
22,O=C(Cc1ccccc1)NNC1CC(=O)N(c2ccc(Br)cc2)C1=O (stereo unspecified),inactive
23,CCOC(=O)C1=C(c2ccccc2)NC(=S)NC1c1ccc(Cl)cc1 (stereo unspecified),inactive
24,COc1ccc(-n2c(-c3ccc(Cl)cc3)n[nH]c2=S)c(OC)c1,inactive

row,Compound,outcome
1,COc1ccc(CC(=O)NC(C)CCc2ccccc2)cc1 (stereo unspecified),inactive
2,C/C(CC(=O)NC(C)c1ccccc1)=N\NC(N)=S (stereo unspecified),inactive
3,CN(C)c1ccc(C(=S)N2CCN(C(=S)Nc3ccc(Cl)cc3)CC2)cc1,inactive
4,CCCOc1ccc(/C=N/NC(=O)C2CC2)c(OCCC)c1,inactive
5,CCOC(=O)Cc1ncccc1C(=O)Nc1ccc(OC)cc1,inactive
6,COc1ccc(CN2C(=O)C(CC(=O)NCCCCc3ccccc3)CC(C(=O)N3CCOCC3)=C2C)cc1 (stereo unspecified),inactive
7,CCOC(=O)c1c(NC(=O)COC(=O)c2ccc(S(=O)(=O)C(F)F)cc2)sc(C(=O)N(C)C)c1C,inactive
8,CC(=O)Nc1ccc(C(=O)NNC(=O)CCCCC(=O)NNC(=O)c2ccc(NC(C)=O)cc2)cc1,inactive
9,O=C(O)CC12CC3CC(C1)CC(n1ncc(NCc4ccc(F)cc4)c(Cl)c1=O)(C3)C2,inactive
10,CCOc1cc2c(Cl)ncnc2c(OCC)c1OCC,inactive
11,COc1ccc(N2CCN(C(=O)[C@@H](NC(=O)c3cc(OC)cc(OC)c3)C(C)C)CC2)cc1,inactive
12,O=C(NCCOc1ccccc1)c1ccccc1F,inactive
13,O=C(CSc1nnc(CN2CCCC2)n1-c1ccc(F)cc1)c1ccc2c(c1)OCO2,inactive
14,C[C@H]1CN(c2ccc(Br)cc2)C(=O)[C@@H]1CC(=O)Nc1ccc(Br)cc1,inactive
15,COC(=O)CNC(=O)c1cc(-c2ccncc2)nc2ccccc12,inactive
16,O=C(NC1CCCC1)c1cc(-c2ccccc2)on1,inactive
17,CCOc1ccc(C(CC(=O)O)n2cnnn2)cc1OC (stereo unspecified),inactive
18,COCCN(Cc1nc(-c2ccc(C(F)(F)F)cc2)no1)C(C)C,inactive
19,CC(Nc1nc(C(F)(F)F)nc2ccccc12)c1cccs1 (stereo unspecified),inactive
20,CCc1noc(C)c1C(=O)OCC(=O)c1ccc(NC(=O)CC(C)C)cc1,inactive
21,CCc1nc2c(=O)[nH]cnc2o1,inactive
22,CN(Cc1ccc(F)cc1Cl)S(=O)(=O)c1cccs1,inactive
23,O=C(OCC(=O)N1CCCCCC1)c1cccc(Cl)c1Cl,inactive
24,O=C(CN1CCCCC1)NC(=O)Nc1ccccc1F,inactive

row,Compound,outcome
1,Cc1ccc(O)c(NC(=O)c2cc(-c3ccco3)on2)c1,inactive
2,CCOC(=O)Cc1cc(=O)[nH]c(/N=C(\N)Nc2ccc(OC)cc2)n1,inactive
3,COc1ccccc1N(C)C(=O)c1cc(S(=O)(=O)N2CCc3ccccc32)cn1C,inactive
4,COc1ccc(-c2ccc3[nH]c4c(c3c2)CCN2C[C@H]3[C@H](C)ON(C)[C@H]3C[C@@H]42)cc1,inactive
5,CC(=O)Nc1ccccc1NC(=O)c1cc(C)cc(C)c1,inactive
6,O=C(COC(=O)Cc1ccc(Cl)cc1Cl)NCc1ccco1,inactive
7,Cc1cc(=O)c2ccc(NC(=O)c3ccccc3)cc2[nH]1,inactive
8,Cc1cc2c3ccccc3[nH]c(=O)n2n1,inactive
9,COc1cccc(COC(=O)C2CCN(S(=O)(=O)c3cccs3)CC2)c1OC,inactive
10,CSc1nc(-c2ccco2)nn1C(=O)c1ccccc1Cl,inactive
11,COc1ccc(C=C2CCC3C(CCCC34OCCO4)C2=O)cc1 (stereo unspecified),inactive
12,Cc1cccc(NC(=O)c2cc([N+](=O)[O-])ccc2N2CCN(C)CC2)c1,inactive
13,CCN(CCNC(=O)C1=C(C)C(=O)OC12CCC(C)CC2)c1ccccc1 (stereo unspecified),inactive
14,CCCCN1C(=O)C(CC(=O)NC(c2ccccc2)c2ccccc2)CC(C(=O)N2CCOCC2)=C1C (stereo unspecified),inactive
15,COCCn1c(C)cc(C(=O)COC(=O)/C=C/c2cccc(OC)c2)c1C,inactive
16,C[C@@H]1CN([C@@H](C)CO)C(=O)c2cc(NS(C)(=O)=O)ccc2O[C@@H](C)CCCCO[C@H]1CN(C)C(=O)Nc1ccc2c(c1)OCO2,inactive
17,COc1ccc(C(=O)COC(=O)CNC(=O)c2cccs2)cc1Br,inactive
18,Cc1ccccc1NS(=O)(=O)CCCCC(Cl)(Cl)Cl,inactive
19,CC1CCN(C(=O)CCNC(=O)c2ccccc2)CC1,inactive
20,CC(C)CN(C(=O)COC(=O)c1ccc2ccccc2c1)c1c(N)n(Cc2ccccc2)c(=O)[nH]c1=O,inactive
21,COc1ccc(/C=C(\NC(=O)c2ccccc2)C(=O)NCCN2CCOCC2)cc1OC,inactive
22,Cc1ccc(SCCC(=O)Nc2cc(C)on2)cc1,inactive
23,Cc1onc(-c2ccccc2Cl)c1C(=O)OCc1nnc(-c2ccccc2)o1,inactive

# — PubChem BioAssay AID1347070 (National Center for Advancing Translational Sciences (NCATS), 2019)
